Reference: PubChem BioAssay AID2013 (Sanford-Burnham Center for Chemical Genomics, 2009)
About 370 (0.13%) of roughly 290,000 compounds were called active. This is one part of a sample in which actives are shown more often than they occur. Measured potencies and affinities stand elsewhere. A number with no mark means an inactive call.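 How the source made its calls: active means spots per cell inhibited over 60%, with over 100 cells counted and total cytoplasm intensity under 500,000; inconclusive means wells with under 100 cells, flagged as likely toxic; inactive means the rest.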

Each molecule was assayed against G-protein coupled receptor 55 (Homo sapiens) (UniProt Q9Y2T6) (assay: GPR55 antagonists blocking LPI-driven arrestin recruitment, primary screen, imaging, U2OS, beta-arrestin-GFP, LPI agonist (AID 2013;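 further: U2OS cells stably carrying GPR55 and arrestin-GFP stimulated by 5 µM LPI near EC80; imaged beta-arrestin-GFP aggregate spots per cell after agonist stimulation; plate controls were LPI-stimulated DMSO wells for no effect and DMSO wells without LPI for full effect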)). Details: U2OS GPR55 beta-arrestin-GFP translocation imaging, LPI antagonism; at 10 µM; hits give high values.
G-protein coupled receptor 55 (Homo sapiens), sequence (Q9Y2T6 whole entry, looked up): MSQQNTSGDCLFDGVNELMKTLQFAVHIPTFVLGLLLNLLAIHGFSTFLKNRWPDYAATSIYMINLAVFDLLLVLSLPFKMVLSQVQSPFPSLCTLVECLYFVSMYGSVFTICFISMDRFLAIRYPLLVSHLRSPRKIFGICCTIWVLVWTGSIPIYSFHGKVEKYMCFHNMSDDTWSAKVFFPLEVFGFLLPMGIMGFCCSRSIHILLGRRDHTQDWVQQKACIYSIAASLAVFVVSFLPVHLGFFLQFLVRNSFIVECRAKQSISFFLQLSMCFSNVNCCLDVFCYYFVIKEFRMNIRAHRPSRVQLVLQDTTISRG
With COc1cccc(-c2csc(N3CCN(Cc4ccccc4)CC3)n2)c1 the inhibition was -6.9%. Cc1nc([N+](=O)[O-])cn1CC(=O)Nc1ccc(F)c(Cl)c1 gave an inhibition of 1.9%. O=C(NCCCN1CCN(c2ccc(F)cc2)CC1)NC12CC3CC(CC(C3)C1)C2 showed an inhibition of -1.6%. Work on Cc1nc(N2CCOCC2)c(C#N)c2c1COC(C)(C)C2 yielded an inhibition of -9%. In the case of Cc1cc(C)c(C2C(C#N)=C(N)Oc3n[nH]c(C)c32)cc1CN1CCCC1 (stereo not drawn), the inhibition is reported as 7.5%. CCNc1cc(Nc2c(C)n(C)n(-c3ccccc3)c2=O)c([N+](=O)[O-])c2nonc12 gave an inhibition of 3.6%. In the case of O=C(c1ccco1)N1N=C(c2cccs2)CC1c1ccccc1O (stereo not drawn), the inhibition is reported as 39.4%. Cc1cc(/C=N/Nc2ccc([N+](=O)[O-])cn2)c(C)n1-c1ccccc1 showed an inhibition of 13.4%. In the case of O=[N+]([O-])c1c(Nc2ccccn2)cc(Cl)c2nonc12, the inhibition is reported as 4.7%. For N#CCSc1ccsc1C(=O)Nc1ccc(F)cc1, the inhibition was 2.6%. With COC(=O)c1c(NC(NC(=O)C(C)C)C(Cl)(Cl)Cl)sc2c1CCCC2 (stereo not drawn) the inhibition was 76.3% (active). CCc1ccccc1S(=O)(=O)Cc1ccc(C(=O)N2CCN(c3ccccn3)CC2)o1 was tested, and the inhibition was -4.8%. With CC(/C=C/c1ccccc1)=N/NC(=O)C(O)c1ccccc1 (stereo not drawn) the inhibition was 0.5%. In the case of O=C(CCCn1c(=S)[nH]c2ccc(Br)cc2c1=O)N1CCN(c2ccccn2)CC1, the inhibition is reported as 60.6% (active). COc1ccccc1OC(=O)Nc1ccc(Cl)cc1 was tested, and the inhibition was 0.1%. N#CC(c1ccccn1)c1ncc(C(F)(F)F)cc1Cl (stereo not drawn) showed an inhibition of 3.6%. In the case of COc1ccc(C2c3ccc(O)cc3Oc3ncn4nc(-c5ccccn5)nc4c32)cc1OC (stereo not drawn), the inhibition is reported as 14.6%. O=C1CC(C(=O)O)(c2ccccc2)c2cccc(F)c21 (stereo not drawn) was tested, and the inhibition was -1.7%. In the case of COc1ccc(CS(=O)(=O)/C(Cl)=C(/Cl)C(=O)Nc2ccc(OC)nc2)cc1, the inhibition is reported as 2%. O=C(O)c1ccc(Nc2cc(Cl)c3nonc3c2[N+](=O)[O-])cc1 was tested, and the inhibition was 15.1%. In the case of CCOC(=O)c1c(-c2ccccc2)oc2ccc(O)c(CN3CCOCC3)c12, the inhibition is reported as 34.5%. CCOC(=O)c1c(NC(=O)c2ccncc2)sc(C)c1C was tested, and the inhibition was -0.7%. For COc1ccccc1OCC(=O)NCc1nc(-c2ccccc2)no1, the inhibition was 4.4%. Work on COC(=O)c1c(NC(NC(C)=O)C(Cl)(Cl)Cl)sc2c1CCCC2 (stereo not drawn) yielded an inhibition of 13.5%. With CCC(C)c1ccc(S(=O)(=O)N2CCN(S(=O)(=O)c3ccc(NC(C)=O)cc3)CC2)cc1 (stereo not drawn) the inhibition was 6.4%. Work on CC(C)CNC(=O)CC(c1ccccc1)c1ccccc1 yielded an inhibition of -4.4%. COc1cc(CNCCO)cc(Cl)c1OCc1ccccc1Cl was tested, and the inhibition was 14.7%. Molecule CCc1nnc(NS(=O)(=O)c2ccc(NC(=O)/C=C/C(=O)O)cc2)s1 has an inhibition of 6.6%. Work on CC(C)(C)c1ccc(C(=O)Nc2ccc(C(=O)N3CCOCC3)cc2)cc1 yielded an inhibition of 13%. Work on Cc1cccc(C)c1NC(=O)Cn1c(=O)c2cccn2c2ccccc21 yielded an inhibition of 3.5%. Molecule CN(C)/C=N/c1[nH]ncc1C#N has an inhibition of -2%. CN1CC2(C)CN(C(c3ccccc3)c3ccccc3)CC(C)(C1)C2O (stereo not drawn) gave an inhibition of 5.6%. Cc1ccccc1Nc1nc(NCc2ccco2)c2ccccc2n1 gave an inhibition of 54.3%. With COc1ccc(C(OC(=O)c2ccco2)C(=O)NCc2ccco2)cc1 (stereo not drawn) the inhibition was 14.6%. In the case of CCCS(=O)(=O)N1CCCC(C(=O)Oc2ccc(C)c(C)c2)C1 (stereo not drawn), the inhibition is reported as -6.5%. O=C1NC(=O)/C(=C\c2cn(CC(=O)N3CCOCC3)c3ccccc23)S1 showed an inhibition of -3.8%. For Cc1c(-n2c(SC(C)C(=O)NC(N)=O)nc3ccccc3c2=O)c(=O)n(-c2ccccc2)n1C (stereo not drawn), the inhibition was -4.9%. CC(c1nnc(SCC(=O)N2CC(=O)Nc3ccccc32)n1Cc1ccccc1)N(C)C (stereo not drawn) was tested, and the inhibition was -4.8%. With Cc1ccc(OCc2ccc(C#N)cc2)c(C(=O)c2cc(C#N)c(=O)n(C3CC3)c2)c1 the inhibition was -4.5%. For COC(=O)[C@H](Cc1ccccc1)NC(=O)N1CCCCC1C (stereo partly drawn), the inhibition was 11.9%. With CN(C)c1ccc(/C=N/n2c(COc3ccccc3)n[nH]c2=S)cc1 the inhibition was 1.6%. In the case of S=C(Sc1ccc(Cl)cc1)Sc1ccc(Cl)cc1, the inhibition is reported as 91.8% (active). NS(=O)(=O)c1ccc(NC(=O)C(Sc2ccccc2)c2ccccc2)cc1 (stereo not drawn) was tested, and the inhibition was 12.2%. COc1cc(C(=O)N2CCN(C(=O)c3cccc4ccccc34)CC2)cc(OC)c1OC showed an inhibition of 4.5%. Molecule Cc1cc(C)c(C(=O)Nc2ccc(S(=O)(=O)Nc3onc(C)c3C)cc2)c(C)c1 has an inhibition of 4.6%. Molecule CS(=O)(=O)N(CC(O)CON=C1c2ccccc2-c2ccccc21)c1ccc(F)cc1 (stereo not drawn) has an inhibition of 4.1%. Work on C=CCN(C(=O)CNC(=O)c1ccco1)C(C(=O)NC1CCCCC1)c1ccc(OC)cc1 (stereo not drawn) yielded an inhibition of -13.5%. In the case of COc1ccc(-c2csc(-n3ncc(C(=O)O)c3C(F)(F)F)n2)cc1, the inhibition is reported as 0.6%. Molecule Oc1ccc(-c2n[nH]c(C(F)(F)F)c2-c2ccccc2)c(O)c1 has an inhibition of 20.9%. In the case of CC(=O)N1c2ccccc2CCc2ccc(N)cc21, the inhibition is reported as 8%. With COc1ccc2cc(C(=O)C3CCCN(C(=O)c4cc5nc(C)cc(C)n5n4)C3)ccc2c1 (stereo not drawn) the inhibition was -6.7%. With CNC(=O)c1sccc1Oc1ccc(F)cc1[N+](=O)[O-] the inhibition was 8.2%. Molecule O=c1[nH]c(Cc2ccccc2)nc2scc(-c3ccccc3)c12 has an inhibition of -0.4%. With CCOC(=O)c1nc(Nc2ccccc2)c2ccccc2n1 the inhibition was -3.5%. In the case of COc1ccc2c(c1)NC(c1cc(Cl)cc(Cl)c1O)c1cccn1-2 (stereo not drawn), the inhibition is reported as 3.9%. With O=C(Nc1cccc(F)c1)NC1CCN(Cc2ccccc2)CC1 the inhibition was 6%. Work on CCCNC(=O)NC(=O)CSc1nncs1 yielded an inhibition of 1.8%. Molecule C#CCN1C(=O)S/C(=C\c2ccc(-c3ccc(Cl)c(C(=O)O)c3)o2)C1=O has an inhibition of -15.9%. In the case of CC(C)CCNCC(O)CON=C1c2ccccc2-c2ccccc21 (stereo not drawn), the inhibition is reported as 35%. O=C(Nc1ccccc1)c1ccccc1NC(=O)C1CCCCC1 was tested, and the inhibition was -8.2%. CC12CCC(C/C1=N\N=C1\NC(=O)/C(=C\c3ccc(Cl)cc3)S1)C2(C)C (stereo not drawn) gave an inhibition of 41.5%. Nn1c(CSc2nc3ccccc3o2)nnc1CSc1nc2ccccc2o1 gave an inhibition of 2.1%. Cc1ccc(C(=O)NC2CCN(CC(=O)Nc3c(C)cc(C)cc3C)CC2)cc1 gave an inhibition of 3.2%. CCOC(=O)c1ccccc1NC(=S)N1CCCCC1 was tested, and the inhibition was 4.2%. COC(=O)c1c(NC(NC(=O)CC(C)C)C(Cl)(Cl)Cl)sc2c1CCC2 (stereo not drawn) gave an inhibition of 60%. With Cc1ccc(S(C)(=O)=NS(=O)(=O)c2cccc3nsnc23)cc1 (stereo not drawn) the inhibition was 5%. With CCn1cnc2sc(C(=O)Oc3cccc(C)c3)c(C)c2c1=O the inhibition was -14%. NS(=O)(=O)c1ccc(Oc2ccc(S(N)(=O)=O)cc2)cc1 showed an inhibition of -4.4%. COc1ccc(N=Nc2nc(-c3ccccc3)c(-c3ccccc3)[nH]2)cc1 was tested, and the inhibition was 19%. Work on COc1ccc(-c2c3c(=O)n(C)c(=O)n(C)c3cn2-c2cc(OC)ccc2OC)cc1 yielded an inhibition of 11.5%. With CN(C)S(=O)(=O)N1CCN(C(=O)c2cccc(Br)c2)CC1 the inhibition was 1.7%. With CCOC(=O)C1CCCN(C(=O)C2CCC(CNS(=O)(=O)c3ccc(NC(C)=O)cc3)CC2)C1 (stereo not drawn) the inhibition was -10.7%. Work on CCOC(=O)N1CCN(C(=O)C2CCC(CNS(=O)(=O)c3ccccc3)CC2)CC1 (stereo not drawn) yielded an inhibition of 14.3%. In the case of O=C(CCC(=O)n1ncc2ccccc21)NCc1ccc(F)cc1, the inhibition is reported as -2.2%. For COC(=O)C1=C(N)Oc2c(oc(CO)cc2=O)C1c1ccc(F)cc1 (stereo not drawn), the inhibition was 6%. COc1ccc(OC)c(-n2c(C)cc(/C=C3\C(=N)N4N=C(CC(=O)N5CCOCC5)SC4=NC3=O)c2C)c1 gave an inhibition of 21.8%. CCOC(=O)c1c(C)n(C)c2ccc(OC)c(NC(=O)CN3CCC(C(=O)OCC)CC3)c12 gave an inhibition of -6.7%. Molecule CCCN1C(=O)/C(=C/c2c(N3CCNC(=O)C3CC(=O)OC)nc3c(C)cccn3c2=O)SC1=S (stereo not drawn) has an inhibition of 46.4%. CC(=O)N1CCc2cc(Br)cc(S(=O)(=O)NCCN3CCCCC3C)c21 (stereo not drawn) gave an inhibition of 10.5%. With CCCCOc1ccccc1NC(=O)c1ccc(=O)[nH]c1 the inhibition was 2.2%. Work on COc1ccc(NC(C)=O)cc1NC(=O)CN1CCN(CC(=O)Nc2ccccc2Cl)CC1 yielded an inhibition of 21.6%. Work on O=C(NCC(=O)N(c1ccccc1)C(C(=O)NCC1CCCO1)c1ccccc1)c1ccco1 (stereo not drawn) yielded an inhibition of -16.3%. Work on NCC(O)COCCC12CC3CC(CC(C3)C1)C2 (stereo not drawn) yielded an inhibition of 5.8%. Nc1c(O)ccc2c1C(=O)c1ccccc1C2=O gave an inhibition of -0.3%. Molecule CN(C)CCN(Cc1ccccc1)c1nccc(N(C)C)c1C#N has an inhibition of 7.4%. For CCOc1ccccc1CNS(=O)(=O)c1ccc(-c2cnc(C3CC3)o2)cc1, the inhibition was 99.5%. O=C(Cn1c(=O)c2cccn2c2cccnc21)N1CCN(c2ccc(Cl)cc2)CC1 was tested, and the inhibition was -2.4%. For Cc1ccc(C)c(NC(=S)N2CCC(NC(=O)c3ccccc3)CC2)c1, the inhibition was 2.1%. In the case of COc1cc(C2C(C#N)=C(N)Oc3c2c(-c2ccccc2)nn3-c2ccccc2)cc(OC)c1OC (stereo not drawn), the inhibition is reported as -13.1%. CCOC(=O)C1CCN(CC(=O)Nc2ccc(OC)c(Cl)c2)CC1 showed an inhibition of 17.5%. CC(=O)Nc1ccc(NC(=O)c2ccc(C)c(S(=O)(=O)Nc3cccc(C)c3)c2)cc1 gave an inhibition of -3.1%. Work on CCC1(C)CC(=O)N(c2ccc(F)c(Cl)c2)C(=O)C1 yielded an inhibition of 0.3%. With Fc1ccc(-c2n[nH]c(=S)c3ccccc23)cc1 the inhibition was 98% (active). For CCOC(=O)c1ccc(NC(=S)N2CCC(O)CC2)cc1, the inhibition was 1%. O=S(=O)(c1ccccc1)N1CCCc2ccccc21 gave an inhibition of 0.9%. With Nc1cc(=O)[nH]c(SC/C=C/c2ccccc2)n1 the inhibition was -21.6%. Work on Cc1ccsc1C(=O)N(c1nc2ccccc2s1)c1c(C)cccc1C yielded an inhibition of 9.7%. In the case of Cn1nnc2c(N3CCCCC3)nccc21, the inhibition is reported as 14.8%.
